Inconclusive results are not listed. Activity calls are given as the source filed them. The calls were made as follows, unless noted: active = hit-call score of the fitted dose curve at least 0.9, where 1 is the maximum; inconclusive = response in the unintended direction; inactive = score below 0.9.
Experiments:
[1] = ATG_TCF_b_cat_CIS: Attagene CIS-FACTORIAL HepG2 Assay for human T-Cell-Factor with beta-catenin (TCF/b-cat) (AID 2282965; active = hit-call score of the fitted dose curve at least 0.9, where 1 is the maximum; inactive = score below 0.9); conditions: HepG2 TCF/beta-catenin cis-reporter transcription, actives raise or lower the signal
Method in brief: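 Endogenous transcription factor activity is captured through cis-promoter reporter constructs transiently introduced into human HepG2 liver cells. Induced reporter mRNA is measured after 24 h and fitted bidirectionally relative to DMSO.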

[2] = ATG_TGFb_CIS: Attagene CIS-FACTORIAL HepG2 Assay for human Transforming Growth Factor (TGF) (AID 2282967; active = hit-call score of the fitted dose curve at least 0.9, where 1 is the maximum; inactive = score below 0.9); conditions: HepG2 Attagene CIS TGFb reporter, mRNA transcription; actives raise or lower the signal
Method in brief: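 After a 24-hour incubation with compound, transfected HepG2 cells were lysed for RNA; reporter cDNA was amplified, fluorescently end-labeled and separated by CE. DMSO served as baseline for bidirectional fits.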

[3] = ATG_VDRE_CIS: Attagene CIS-FACTORIAL HepG2 Assay for human Vitamin D Receptor Element (VDRE) (AID 2282968; active = hit-call score of the fitted dose curve at least 0.9, where 1 is the maximum; inactive = score below 0.9); conditions: HepG2 VDRE cis-reporter transcription, actives raise or lower the signal
Method in brief: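 Measures endogenous factor activity through cis-element-driven reporter transcripts in transiently transfected HepG2. Cells are treated 24 h; reporter mRNA is quantified by RT-PCR and capillary electrophoresis; fitting is bidirectional.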

[4] = target: Estrogen receptor (Homo sapiens) (UniProt P03372); assay: ATG_ERa_TRANS: Attagene TRANS-FACTORIAL HepG2 Assay for human Estrogen Receptor alpha (ERa) (AID 2282970); conditions: HepG2 Attagene TRANS ERa GAL4 reporter, mRNA
Method in brief: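 Reporter mRNA induction after 24 hours, detected by fluorescent RT-PCR and capillary electrophoresis, gives the read-out. Cells are HepG2 transiently transfected with GAL4-UAS reporter transcription units responding to chimeric NR-Gal4. Activity is taken as gain of signal over DMSO baseline.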

[5] = target: X-box-binding protein 1 (Homo sapiens) (UniProt P17861); assay: ATG_Xbp1_CIS: Attagene CIS-FACTORIAL HepG2 Assay for human X-box Binding Protein 1 (XBP1) (AID 2282972; active = hit-call score of the fitted dose curve at least 0.9, where 1 is the maximum; inactive = score below 0.9); conditions: HepG2 XBP1 cis-element reporter, Attagene multiplex; actives raise or lower the signal
Method in brief: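 Changes in reporter transcript abundance, read by RT-PCR and capillary electrophoresis, reflect endogenous transcription factor activity. Transfected HepG2 cells received compound for 24 hours; DMSO defined baseline for bidirectional analysis.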

[6] = ATG_GAL4_TRANS: Attagene TRANS-FACTORIAL HepG2 Assay for GAL4 (Internal Marker) (AID 2282976); conditions: HepG2 Attagene TRANS GAL4 internal marker reporter
Method in brief: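 RT-PCR/capillary electrophoresis readout of reporter mRNA. HepG2, transient MRTU transfection (GAL4-UAS reporters), 24 h compound exposure. Background-control endpoint, positive direction vs DMSO baseline.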

[7] = target: Glucocorticoid receptor (Homo sapiens) (UniProt P04150); assay: ATG_GR_TRANS: Attagene TRANS-FACTORIAL HepG2 Assay for human Glucocorticoid Receptor (GR) (AID 2282978); conditions: HepG2 Attagene TRANS GR reporter, mRNA transcription;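 also: activators score as hits since higher reporter transcript over DMSO is fitted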
Method in brief: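 Readout is reporter transcript from a chimeric GR-Gal4 acting on GAL4-UAS in transfected human HepG2 liver cells after 24 h exposure, quantified by RT-PCR and capillary electrophoresis. Activation fitted upward against DMSO.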

[8] = target: Bile acid receptor (Homo sapiens) (UniProt Q96RI1); assay: ATG_FXR_TRANS: Attagene TRANS-FACTORIAL HepG2 Assay for Farnesoid X Receptor (FXR) (AID 2282979); conditions: HepG2 Attagene TRANS FXR-GAL4 reporter transcription;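 also: hits raise reporter mRNA above DMSO so AC50 marks FXR activation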
Method in brief: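 Read-out: fluorescent reporter transcripts quantified by capillary electrophoresis after RT-PCR of total RNA. Source cells were HepG2 transiently carrying chimeric NR-GAL4 plus GAL4-UAS reporter units, dosed 24 h. Activity fitted upward relative to DMSO baseline.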

[9] = target: Oxysterols receptor LXR-beta (Homo sapiens) (UniProt P55055); assay: ATG_LXRb_TRANS: Attagene TRANS-FACTORIAL HepG2 Assay for human Liver X Receptor beta (LXRb) (AID 2282981); conditions: HepG2 Attagene TRANS GAL4-LXRb reporter, mRNA
Method in brief: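 After 24 h of chemical treatment, transfected HepG2 cells yield total RNA; reporter cDNA is PCR-amplified, FAM-labelled, HpaI-cut and run on capillary electrophoresis. Signal reflects chimeric LXRb-Gal4 activity on GAL4-UAS reporters.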

[10] = target: Hepatocyte nuclear factor 4-alpha (Homo sapiens) (UniProt P41235); assay: ATG_HNF4a_TRANS: Attagene TRANS-FACTORIAL HepG2 Assay for human Hepatocyte Nuclear Factor 4 alpha (HNF4a) (AID 2282982); conditions: HepG2 HNF4a transactivation reporter, mRNA readout
Method in brief: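 Multiplexed reporter assay: transfected HepG2, 24 h exposure, total RNA → oligo(dT) RT → PCR → 6-FAM extension → HpaI digest → CE fluorescence. DMSO = negative control.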

[11] = ATG_M_06_TRANS: Attagene TRANS-FACTORIAL HepG2 Assay for M06 Transcription Factor (Internal Marker) (AID 2282983); conditions: HepG2 Attagene TRANS M06 internal marker reporter
Method in brief: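 Read-out: fluorescent reporter cDNA fragments resolved by capillary electrophoresis after RT-PCR and HpaI cut. Source cells were HepG2 carrying transfected multi-reporter GAL4 constructs, dosed 24 h. Increase over DMSO control analysed.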

[12] = target: Nuclear receptor subfamily 4 group A member 2 (Homo sapiens) (UniProt P43354); assay: ATG_NURR1_TRANS: Attagene TRANS-FACTORIAL HepG2 Assay for human Nuclear Receptor Related Protein 1 (NURR1) (AID 2282985); conditions: HepG2 Attagene TRANS reporter, mRNA readout
Method in brief: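 Measures transcriptional activation by an exogenous NR-Gal4 chimera in transfected HepG2 liver cells. After 24 h, reporter RNA is reverse-transcribed, amplified and resolved by capillary electrophoresis; DMSO defines baseline.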

[13] = target: Transcriptional activator Myb (Homo sapiens) (UniProt P10242); assay: ATG_Myb_CIS: Attagene CIS-FACTORIAL HepG2 Assay for human Myeloblastosis (Myb) Proto-Oncogene Transcription Factor (AID 2282986; active = hit-call score of the fitted dose curve at least 0.9, where 1 is the maximum; inactive = score below 0.9); conditions: HepG2 Attagene CIS-FACTORIAL Myb reporter transcription; actives raise or lower the signal
Method in brief: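 Reporter mRNA is quantified by RT-PCR and capillary electrophoresis 24 h after dosing HepG2 cells transfected with cis-regulated reporter units, which track endogenous transcription factor activity. Gain and loss of signal are fitted versus DMSO baseline.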

[14] = target: Steroid hormone receptor ERR1 (Homo sapiens) (UniProt P11474); assay: ATG_ERRa_TRANS: Attagene TRANS-FACTORIAL HepG2 Assay for human Estrogen-Related Receptor alpha (ERRa) (AID 2282971); conditions: HepG2 Attagene TRANS reporter, ERRa transactivation
Method in brief: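 Transfected HepG2, 24 h dosing, ERRa-Gal4 chimera driving GAL4-UAS reporter. Readout: reporter mRNA via RT-PCR plus capillary electrophoresis (fluorescence). Positive direction vs DMSO control.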

[15] = ATG_M_19_TRANS: Attagene TRANS-FACTORIAL HepG2 Assay for M19 Transcription Factor (Internal Marker) (AID 2282974); conditions: HepG2 Attagene TRANS-FACTORIAL M19 internal marker reporter
Method in brief: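 Background-control readout: after 24 h chemical exposure of transfected HepG2 carrying GAL4-driven reporter units, RNA was reverse-transcribed, amplified, fluorescently labeled and sized by capillary electrophoresis; gain-of-signal fit against DMSO.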

[16] = target: Estrogen-related receptor gamma (Homo sapiens) (UniProt P62508); assay: ATG_ERRg_TRANS: Attagene TRANS-FACTORIAL HepG2 Assay for human Estrogen-Related Receptor gamma (ERRg) (AID 2282977); conditions: HepG2 Attagene TRANS reporter, ERRg transactivation;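 also: hits increase reporter signal over DMSO so potencies reflect activators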
Method in brief: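 Exogenous NR-Gal4 chimera activity was assessed in HepG2 cells bearing transfected GAL4-UAS reporters. After 24 h dosing, total RNA underwent RT-PCR, fluorescent primer extension and HpaI digestion before capillary electrophoresis, with gain of signal scored against DMSO.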

[17] = target: Oxysterols receptor LXR-alpha (Homo sapiens) (UniProt Q13133); assay: ATG_LXRa_TRANS: Attagene TRANS-FACTORIAL HepG2 Assay for human Liver X Receptor alpha (LXRa) (AID 2282980); conditions: HepG2 Attagene TRANS reporter, LXRa transactivation
Method in brief: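 Read-out: reporter transcript levels by RT-PCR plus capillary electrophoresis, fluorescence intensity. Transiently transfected HepG2, exogenous NR-GAL4 chimera, GAL4-UAS reporters; 24 h compound exposure. Activity = increase over DMSO negative control.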

[18] = ATG_M_32_TRANS: Attagene TRANS-FACTORIAL HepG2 Assay for M32 Transcription Factor (Internal Marker) (AID 2282984); conditions: HepG2 Attagene TRANS M32 internal marker reporter;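 also: transcript level of a background control reporter unit measured by RT-PCR and capillary electrophoresis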
Method in brief: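 Cell-based TRANS-format assay in HepG2: exogenous chimeric GAL4 reporter units transiently expressed, compounds applied 24 h. Reporter mRNA detected by RT-PCR plus capillary electrophoresis; this readout is an internal background marker.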

[19] = target: Nuclear receptor subfamily 1 group I member 3 (Homo sapiens) (UniProt Q14994); assay: ATG_CAR_TRANS: Attagene TRANS-FACTORIAL HepG2 Assay for human Constitutive Androstane Receptor (CAR) (AID 2282969); conditions: HepG2 Attagene TRANS-FACTORIAL CAR reporter;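 also: activators raise reporter mRNA above DMSO so AC50 marks induction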
Method in brief: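 Signal is reporter mRNA induction relative to DMSO, measured 24 h after dosing by RT-PCR with fluorescent primer extension and capillary electrophoresis. Human HepG2 liver cells carried transiently transfected chimeric NR-Gal4/GAL4-UAS reporter constructs.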

Chain of Estrogen-related receptor gamma (Homo sapiens) (P62508 whole entry, looked up, the tested form may be a part): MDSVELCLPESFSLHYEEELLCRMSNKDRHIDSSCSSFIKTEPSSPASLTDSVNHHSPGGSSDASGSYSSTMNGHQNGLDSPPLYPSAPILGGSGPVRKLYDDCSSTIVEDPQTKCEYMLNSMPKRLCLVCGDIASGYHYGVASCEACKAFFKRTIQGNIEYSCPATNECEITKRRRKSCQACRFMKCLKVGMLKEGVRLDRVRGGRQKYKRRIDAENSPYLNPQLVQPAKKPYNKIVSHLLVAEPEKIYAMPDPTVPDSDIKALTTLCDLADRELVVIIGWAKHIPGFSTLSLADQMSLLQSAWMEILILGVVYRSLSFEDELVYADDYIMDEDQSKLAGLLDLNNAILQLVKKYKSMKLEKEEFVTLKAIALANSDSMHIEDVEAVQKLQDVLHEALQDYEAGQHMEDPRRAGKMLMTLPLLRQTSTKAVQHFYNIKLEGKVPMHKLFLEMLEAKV
Chain of Glucocorticoid receptor (Homo sapiens) (P04150 whole entry, looked up, the tested form may be a part): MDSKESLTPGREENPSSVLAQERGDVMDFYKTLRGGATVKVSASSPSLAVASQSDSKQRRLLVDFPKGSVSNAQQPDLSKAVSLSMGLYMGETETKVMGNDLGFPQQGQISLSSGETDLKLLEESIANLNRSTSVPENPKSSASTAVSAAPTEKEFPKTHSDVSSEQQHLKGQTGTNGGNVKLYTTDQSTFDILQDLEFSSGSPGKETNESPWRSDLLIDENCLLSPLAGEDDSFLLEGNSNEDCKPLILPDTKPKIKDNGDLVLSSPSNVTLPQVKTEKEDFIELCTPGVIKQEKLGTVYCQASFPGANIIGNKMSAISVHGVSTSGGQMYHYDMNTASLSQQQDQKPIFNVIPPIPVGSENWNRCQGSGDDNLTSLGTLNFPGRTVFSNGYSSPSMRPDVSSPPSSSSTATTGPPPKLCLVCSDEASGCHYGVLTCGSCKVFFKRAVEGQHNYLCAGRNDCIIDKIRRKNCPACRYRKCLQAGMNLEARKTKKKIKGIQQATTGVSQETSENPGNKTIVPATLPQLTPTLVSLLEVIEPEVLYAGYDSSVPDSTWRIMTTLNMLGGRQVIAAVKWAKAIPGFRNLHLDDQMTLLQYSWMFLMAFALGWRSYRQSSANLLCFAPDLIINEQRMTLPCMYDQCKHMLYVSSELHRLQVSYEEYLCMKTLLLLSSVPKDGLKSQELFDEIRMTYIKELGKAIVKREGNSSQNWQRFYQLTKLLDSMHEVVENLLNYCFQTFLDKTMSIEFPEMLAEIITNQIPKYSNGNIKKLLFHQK
Chain of Transcriptional activator Myb (Homo sapiens) (P10242 whole entry, looked up): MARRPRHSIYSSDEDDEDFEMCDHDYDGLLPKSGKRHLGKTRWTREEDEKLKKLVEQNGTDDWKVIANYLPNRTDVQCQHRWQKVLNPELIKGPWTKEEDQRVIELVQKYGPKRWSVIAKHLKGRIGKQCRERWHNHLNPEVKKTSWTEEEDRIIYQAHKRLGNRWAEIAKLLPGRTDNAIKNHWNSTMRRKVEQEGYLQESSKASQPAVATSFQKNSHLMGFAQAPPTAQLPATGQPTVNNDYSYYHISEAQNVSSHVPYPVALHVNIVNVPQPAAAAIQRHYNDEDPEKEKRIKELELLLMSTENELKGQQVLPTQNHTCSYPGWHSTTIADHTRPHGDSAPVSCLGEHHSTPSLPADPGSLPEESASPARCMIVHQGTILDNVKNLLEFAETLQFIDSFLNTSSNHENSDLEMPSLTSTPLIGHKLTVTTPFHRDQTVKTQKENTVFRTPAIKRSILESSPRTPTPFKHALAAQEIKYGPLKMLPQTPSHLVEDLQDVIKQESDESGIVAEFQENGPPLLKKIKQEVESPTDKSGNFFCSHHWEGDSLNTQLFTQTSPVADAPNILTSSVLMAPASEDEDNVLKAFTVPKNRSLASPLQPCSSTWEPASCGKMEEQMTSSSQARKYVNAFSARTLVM
Chain of X-box-binding protein 1 (Homo sapiens) (P17861 whole entry, looked up): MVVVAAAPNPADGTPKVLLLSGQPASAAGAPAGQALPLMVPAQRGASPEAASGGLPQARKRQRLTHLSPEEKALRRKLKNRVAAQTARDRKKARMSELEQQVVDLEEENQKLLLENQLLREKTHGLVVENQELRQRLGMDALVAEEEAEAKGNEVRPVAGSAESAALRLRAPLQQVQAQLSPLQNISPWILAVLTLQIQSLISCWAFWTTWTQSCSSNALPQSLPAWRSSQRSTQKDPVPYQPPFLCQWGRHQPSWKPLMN
Chain of Nuclear receptor subfamily 4 group A member 2 (Homo sapiens) (P43354 whole entry, looked up, the tested form may be a part): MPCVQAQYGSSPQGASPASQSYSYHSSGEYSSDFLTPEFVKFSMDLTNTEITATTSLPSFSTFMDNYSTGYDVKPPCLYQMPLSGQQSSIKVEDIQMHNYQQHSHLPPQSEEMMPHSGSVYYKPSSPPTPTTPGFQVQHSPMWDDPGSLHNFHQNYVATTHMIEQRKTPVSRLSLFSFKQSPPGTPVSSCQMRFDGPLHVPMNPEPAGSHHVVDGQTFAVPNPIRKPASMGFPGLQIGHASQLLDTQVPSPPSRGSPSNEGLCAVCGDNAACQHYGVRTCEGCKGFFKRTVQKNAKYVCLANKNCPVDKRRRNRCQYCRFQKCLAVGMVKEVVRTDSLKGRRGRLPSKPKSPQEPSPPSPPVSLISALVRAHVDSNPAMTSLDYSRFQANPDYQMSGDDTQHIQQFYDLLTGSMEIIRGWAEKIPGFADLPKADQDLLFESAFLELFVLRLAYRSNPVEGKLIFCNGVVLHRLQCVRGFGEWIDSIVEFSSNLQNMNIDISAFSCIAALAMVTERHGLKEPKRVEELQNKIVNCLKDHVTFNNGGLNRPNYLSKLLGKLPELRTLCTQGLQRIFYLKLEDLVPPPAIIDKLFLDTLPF
Chain of Oxysterols receptor LXR-alpha (Homo sapiens) (Q13133 whole entry, looked up, the tested form may be a part): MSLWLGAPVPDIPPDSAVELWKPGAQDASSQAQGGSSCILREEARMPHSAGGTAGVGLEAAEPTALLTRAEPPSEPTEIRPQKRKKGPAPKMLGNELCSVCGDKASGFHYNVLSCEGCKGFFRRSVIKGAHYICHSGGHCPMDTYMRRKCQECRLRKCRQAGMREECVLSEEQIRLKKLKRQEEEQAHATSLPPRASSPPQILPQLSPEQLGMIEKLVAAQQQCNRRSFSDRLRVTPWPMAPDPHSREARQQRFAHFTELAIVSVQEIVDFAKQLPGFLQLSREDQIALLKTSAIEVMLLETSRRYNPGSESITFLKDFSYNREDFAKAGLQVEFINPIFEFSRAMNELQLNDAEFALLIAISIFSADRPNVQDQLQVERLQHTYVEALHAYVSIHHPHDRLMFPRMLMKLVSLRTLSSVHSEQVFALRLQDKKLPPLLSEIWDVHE
Chain of Hepatocyte nuclear factor 4-alpha (Homo sapiens) (P41235 whole entry, looked up): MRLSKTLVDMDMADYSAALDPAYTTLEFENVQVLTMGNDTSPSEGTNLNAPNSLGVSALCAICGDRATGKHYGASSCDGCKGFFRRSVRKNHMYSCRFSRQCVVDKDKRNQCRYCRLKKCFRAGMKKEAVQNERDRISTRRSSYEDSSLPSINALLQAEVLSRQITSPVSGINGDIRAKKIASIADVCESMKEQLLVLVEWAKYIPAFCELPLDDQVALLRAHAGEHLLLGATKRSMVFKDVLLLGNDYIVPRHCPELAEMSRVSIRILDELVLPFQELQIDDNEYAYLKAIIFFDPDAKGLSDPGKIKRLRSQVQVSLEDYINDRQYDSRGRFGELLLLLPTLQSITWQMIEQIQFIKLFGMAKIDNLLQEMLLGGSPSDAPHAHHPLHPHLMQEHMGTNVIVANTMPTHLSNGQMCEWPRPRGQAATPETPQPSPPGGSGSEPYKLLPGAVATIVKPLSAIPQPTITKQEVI
Chain of Bile acid receptor (Homo sapiens) (Q96RI1 whole entry, looked up, the tested form may be a part): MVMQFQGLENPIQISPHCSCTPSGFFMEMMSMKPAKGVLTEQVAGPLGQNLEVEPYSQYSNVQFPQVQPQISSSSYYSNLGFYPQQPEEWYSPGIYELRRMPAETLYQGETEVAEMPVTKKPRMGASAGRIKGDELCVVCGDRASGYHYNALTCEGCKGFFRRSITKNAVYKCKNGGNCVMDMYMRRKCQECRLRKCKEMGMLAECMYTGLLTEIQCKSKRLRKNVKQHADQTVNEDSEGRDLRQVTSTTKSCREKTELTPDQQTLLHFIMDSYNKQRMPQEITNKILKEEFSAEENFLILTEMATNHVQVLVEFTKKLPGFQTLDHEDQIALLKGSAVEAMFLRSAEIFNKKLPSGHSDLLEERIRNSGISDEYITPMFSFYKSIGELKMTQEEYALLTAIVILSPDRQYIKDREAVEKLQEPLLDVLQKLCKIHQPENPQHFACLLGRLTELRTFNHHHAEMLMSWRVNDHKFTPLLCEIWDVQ
Chain of Estrogen receptor (Homo sapiens) (P03372 whole entry, looked up, the tested form may be a part): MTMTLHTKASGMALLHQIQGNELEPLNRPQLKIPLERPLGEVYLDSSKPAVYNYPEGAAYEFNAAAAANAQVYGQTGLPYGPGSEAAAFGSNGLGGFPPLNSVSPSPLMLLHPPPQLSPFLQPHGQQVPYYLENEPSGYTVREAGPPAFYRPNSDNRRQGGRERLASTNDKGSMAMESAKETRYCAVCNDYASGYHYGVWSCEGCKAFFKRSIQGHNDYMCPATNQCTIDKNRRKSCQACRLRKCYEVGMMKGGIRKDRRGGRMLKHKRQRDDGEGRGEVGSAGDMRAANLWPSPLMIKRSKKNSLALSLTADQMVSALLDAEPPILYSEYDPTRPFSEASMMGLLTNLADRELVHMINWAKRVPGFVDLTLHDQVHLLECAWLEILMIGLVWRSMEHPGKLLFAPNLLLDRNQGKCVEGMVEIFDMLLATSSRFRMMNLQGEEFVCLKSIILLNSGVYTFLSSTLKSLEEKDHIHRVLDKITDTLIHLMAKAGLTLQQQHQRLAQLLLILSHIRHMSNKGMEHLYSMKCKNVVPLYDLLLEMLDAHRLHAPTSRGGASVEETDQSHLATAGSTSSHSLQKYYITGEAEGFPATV

CCCCCCCCCCCCC
outcome [1]: inactive | outcome [2]: inactive | outcome [3]: inactive | outcome [4]: inactive | outcome [5]: inactive | outcome [6]: inactive | outcome [7]: inactive | outcome [8]: inactive | outcome [9]: inactive | outcome [10]: inactive | outcome [11]: inactive | outcome [12]: inactive | outcome [13]: inactive

CC1=CP(=O)(c2ccccc2)CC1 (stereo not drawn)
outcome [1]: inactive | outcome [2]: inactive | outcome [3]: inactive | outcome [14]: inactive | outcome [15]: inactive | outcome [16]: inactive | outcome [7]: inactive | outcome [8]: inactive | outcome [12]: inactive

CC(C)C(=O)OCCOc1ccccc1
outcome [1]: inactive | outcome [2]: inactive | outcome [3]: inactive | outcome [5]: inactive | outcome [15]: inactive | outcome [7]: inactive | outcome [17]: inactive | outcome [11]: inactive | outcome [13]: inactive

Nc1ccc(C(=O)OCCCOC(=O)c2ccc(N)cc2)cc1
outcome [1]: inactive | outcome [2]: inactive | AC50 [3]: 48.8 µM (active) | outcome [4]: inactive | outcome [5]: inactive | outcome [15]: inactive | outcome [7]: inactive | outcome [8]: inactive | outcome [10]: inactive | outcome [18]: inactive | outcome [13]: inactive

O=C(O)C1CCC(C(=O)O)CC1 (stereo not drawn)
outcome [1]: inactive | outcome [3]: inactive | outcome [5]: inactive | outcome [11]: inactive | outcome [12]: inactive

c1ccc2sc(SSN3CCOCC3)nc2c1
outcome [1]: inactive | outcome [2]: inactive | outcome [3]: inactive | outcome [4]: inactive | AC50 [5]: 100 µM (active) | outcome [16]: inactive | outcome [17]: inactive | outcome [11]: inactive | outcome [18]: inactive

CC12CCC(CC1)C(C)(C)O2
outcome [1]: inactive | outcome [2]: inactive | outcome [3]: inactive | outcome [5]: inactive | outcome [6]: inactive | outcome [7]: inactive | outcome [8]: inactive | outcome [10]: inactive | outcome [11]: inactive | outcome [12]: inactive | outcome [13]: inactive

Oc1ccc(-c2ccccc2)c(Cl)c1
outcome [1]: inactive | outcome [2]: inactive | AC50 [3]: 33.4 µM (active) | AC50 [5]: 33.4 µM (active) | outcome [15]: inactive | outcome [7]: inactive | outcome [17]: inactive | outcome [18]: inactive | outcome [13]: inactive

CCC(=O)C1CC(C(C)C)CC=C1C (stereo not drawn)
outcome [1]: inactive | outcome [2]: inactive | outcome [4]: inactive | outcome [14]: inactive | outcome [5]: inactive | outcome [16]: inactive | outcome [7]: inactive | outcome [17]: inactive | outcome [11]: inactive | outcome [13]: inactive

Nc1ccc(Cl)c(N)c1
outcome [1]: inactive | outcome [3]: inactive | outcome [4]: inactive | outcome [5]: inactive | outcome [15]: inactive | outcome [6]: inactive | outcome [17]: inactive | outcome [11]: inactive | outcome [13]: inactive

[Cl][Eu]([Cl])[Cl]
outcome [1]: inactive | outcome [2]: inactive | outcome [3]: inactive | AC50 [4]: 36.6 µM (active) | outcome [5]: inactive | outcome [7]: inactive | outcome [8]: inactive | outcome [11]: inactive | outcome [13]: inactive

O=C1CCCCCCCCCCCN1
outcome [1]: inactive | outcome [2]: inactive | outcome [3]: inactive | outcome [19]: inactive | outcome [5]: inactive | outcome [6]: inactive | outcome [17]: inactive | outcome [11]: inactive

c1ccc2c(c1)[nH]c1ccccc12
outcome [1]: inactive | outcome [2]: inactive | outcome [4]: inactive | outcome [5]: inactive | outcome [15]: inactive | outcome [6]: inactive | outcome [7]: inactive | outcome [9]: inactive | outcome [18]: inactive | outcome [12]: inactive | outcome [13]: inactive

From PubChem BioAssay (EPA / NIEHS)
